Experimental findings from PubChem BioAssay (EPA / NIEHS) are described below.

Each structure is given as a SMILES string. Activity calls are given as the source filed them. How the source made its calls: active means hit-call score of the fitted dose curve at least 0.9, where 1 is the maximum; inactive means score below 0.9.

What is called AC50 is the concentration at which the activity in the assay is half-maximal.

Read-out in the assay: ABC Transporter (ABCB1), ABCB1 (gene 5243)
The experiment in a line: LTEA_HepaRG_ABCB1: Life Technologies and Expression Analysis (LTEA) Assay for ABC Transporter (ABCB1) using HepaRG (AID 2283460). As to conditions: mRNA level, 48 h; actives raise or lower the signal. As to the method: LTEA_HepaRG is a cell based, multiplexed-readout assay that uses HepaRG, a human liver cell line, with measurements taken at 48 hours after chemical dosing on a 96-well plate.LTEA_HepaRG_ABCB1 is one of 102 assay component(s) measured in the LTEA HepaRG cell culture assay. It is a marker of Steatosis/NR mediated transport.Data from the assay component LTEA_HepaRG_ABCB1 was analyzed into 1 endpoint. This assay endpoint, LTEA_HepaRG_ABCB1, was analyzed with bidirectional fitting relative to DMSO as the negative control and baseline of activity. Using a type of inducible reporter, measures of mRNA induction for gain or loss-of-signal activity can be used to understand regulation of transcription factor activity. To generalize the intended target to other relatable targets, this assay endpoint is annotated to the transporter intended target family, where the subfamily is ABC transporter.
A total of 1060 chemcials from the ToxCast library were tested in eight-point concentration-response experiments. Cell culture and cytotoxicity assays were conducted at Thermo Fisher Scientific's Custom Services facility (Madison, WI). A single lot of human HepaRG cells (Thermo Fisher Scientific, Frederick, MD) was used for the cell culture experiments. 96-well format collagen type I coated plates of human HepaRG cells were prepared using established methods. Briefly, cryopreserved HepaRG cells were thawed, plated at a density of approximately 100,000 cells/well in HepaRG Thaw, Plate, and General Purpose media (HPRG770, Thermo Fisher Scientific), and incubated for 48 hours. 0.5% DMSO was selected as vehicle control to balance the requisite need of DMSO in HepaRG cultures to maintain differentiation (for example, baseline metabolism, proportions of hepatocytes vs. cholangiocytes), while enabling further hepatic receptor pathway activation (for example, PXR and CAR) in response to chemical exposure. 48 hours after plating, the culture medium was replaced with HepaRG Serum-Free Incudtion Media. Cells were exposed to each test chemical in duplicate and maintained in CO2 incubators for another 48 hours. Chemical plates were thawed to room temperature and 200x concentrations of treatment groups were prepared. 8-point conentration-reponse curves were made with the highest exposure at 100 uM, followed by half-log dilutions, all in 0.5% DMSO. Each test plate contained variouse controls, induction positive controls (1mM phenobarbital), cytotoxicity positive controls ([…] aflatoxin B1), vehicle controls (0.5% DMSO), and total lysis controls (0.5% DMSO). Cell morphology images were taken using an Essen IncuCyte FLR automated microscope, with six 96-well plates imaged in about 24 minutes. Images were captured and exported and JPEG files. Spent culture media was transfered to black-well plates for the LDH assay, and remaining media was sorted at -80 C for later use. Cells were treated with RLT buffer and frozen until shipped for gene expression analysis. Total RNA was isolated from the cell suspension in 75 uL of Buffer RLT (Qiagen, Germantown, MD 20874) by Quintiles/Expression Analysis (Durham, NC) using a custom isolation procedure. Total RNA from each plate well was transferred to a preamplification plate. Fluidigm's 96.96 Dynamic ArrayTM (Fluidigm, Amsterdam, the Netherlands) technology was used for gene expression analyses by quantitative reverse transcription polymerase chain reaction (qRT-PCR, performed by Quintiles/Expression Analysis, Durham, NC)89. Standard TaqManTM Assays (Applied Biosystems/ThermoFisher Scientific, Foster City, CA) were used to assess the expression of 93 genes selected based on their selectivity and sensitivity to important hepatic receptors known to be modulated by environmental chemicals; importance in human hepatocyte functionality; and hepatotoxicity. […]
Turning to `CN=C=S`, the call was inactive.
Turning to `CC(C)Oc1cccc(NC(=O)c2ccccc2C(F)(F)F)c1`, the AC50 is 50 µM (active).
Regarding `CCOP(=O)(OCC)Oc1nc(Cl)c(Cl)cc1Cl`, the compound was classed as inactive.
On the same count and under the same terms, for `CNC(=O)Oc1cccc2ccccc12` the value was “inactive”; for `CC(C)N1C(=O)c2ccccc2NS1(=O)=O`, “inactive”; for `Clc1cccc(C(Cl)(Cl)Cl)n1`, “inactive”.
On to `C=C(C)CN(CC)c1c([N+](=O)[O-])cc(C(F)(F)F)cc1[N+](=O)[O-]`, for which the outcome was inactive.
On the same count and under the same terms, for `O=c1n(Cl)c(=O)n(Cl)c(=O)n1Cl` the value was “inactive”.
On the same count and under the same terms, for `CC(C)C1(C)N=C(c2ncccc2C(=O)O)NC1=O` (stereo not given) the value was “inactive”; for `CCN(CC)c1nc(C)cc(OP(=S)(OC)OC)n1`, “inactive”; for `COc1ccc(-c2ccccc2)cc1NNC(=O)OC(C)C`, “inactive”.
Turning to `N#CN=C1SCCN1Cc1ccc(Cl)nc1`, the outcome was inactive.
In the case of `CCCCC(C#N)(Cn1cncn1)c1ccc(Cl)cc1` (stereo not given), the AC50 was 13.1 µM (active).
Regarding `CCN(CC)C(=O)C(C)Oc1cccc2ccccc12` (stereo not given), the call was inactive.
Same read-out and setting: to `COCc1cnc(C2=NC(C)(C(C)C)C(=O)N2)c(C(=O)O)c1` (stereo not given) belongs “inactive”; to `CS(=O)(=O)c1cc(C(F)(F)F)ccc1C(=O)c1cnoc1C1CC1`, “inactive”.
`CCOc1cc(C(C)(C)C)ccc1C1COC(c2c(F)cccc2F)=N1` (stereo not given): the AC50 was 6.97 µM (active).
In the case of `CCC(C)n1c(=O)[nH]c(C)c(Br)c1=O` (stereo not given), the call was inactive.
On the same count and under the same terms, to `O=P(O)(O)CCCl` belongs “inactive”.
Turning to `COC(=O)NC(=S)Nc1ccccc1NC(=S)NC(=O)OC`, the AC50 was 17.4 µM (active).
For the compound `Cc1cc(C)nc(Nc2ccccc2)n1`, the compound was called inactive.
Turning to `CCSC(=O)N1CCCCCC1`, the result was inactive.
Regarding `O=C(O)c1c(Cl)ccc2cc(Cl)cnc12`, the compound was called inactive.
`O=C1C2CC=CCC2C(=O)N1SC(Cl)(Cl)Cl` (stereo not given): the result was inactive.
Consider `Cc1cnc(C2=NC(C)(C(C)C)C(=O)N2)c(C(=O)O)c1` (stereo not given), for which the call was inactive.
The same measure, in the same setting: for `CSC(=O)c1c(C(F)F)nc(C(F)(F)F)c(C(=O)SC)c1CC(C)C` the value was “inactive”; for `Cc1ccc(N=CN(C)C=Nc2ccc(C)cc2C)c(C)c1`, “inactive”; for `OC(c1ccc(Cl)cc1)(c1ccc(Cl)cc1)C(Cl)(Cl)Cl`, “inactive”.
Regarding `CCOc1nc(F)cc2nc(S(=O)(=O)Nc3c(Cl)cccc3Cl)nn12`, the call was inactive.
Still for that read-out and setting: for `Clc1nc(Cl)nc(Nc2ccccc2Cl)n1` the value was “inactive”; for `N#Cc1c(Cl)cccc1Cl`, “inactive”.
Same read-out and setting: to `CCOC(=O)C(C)OC(=O)c1cc(Oc2ccc(C(F)(F)F)cc2Cl)ccc1[N+](=O)[O-]` (stereo not given) belongs “inactive”.
As for `CC(C)=CC1C(C(=O)OCc2coc(Cc3ccccc3)c2)C1(C)C` (stereo not given), the AC50 is 29.3 µM (active).
On the same count and under the same terms, for `CCCCC(O)(Cn1cncn1)c1ccc(Cl)cc1Cl` (stereo not given) the value was 11.8 µM (active).
For `COCC(=O)N(c1c(C)cccc1C)C(C)C(=O)OC` (stereo not given), the call was inactive.
Turning to `CCCN(CC)CC1COC2(CCC(C(C)(C)C)CC2)O1` (stereo not given), the call was inactive.
The same measure, in the same setting: to `CCOP(=S)(OCC)Oc1nc(Cl)n(C(C)C)n1` belongs “inactive”; to `N#Cc1c[nH]cc1-c1cccc2c1OC(F)(F)O2`, “inactive”; to `COC(=O)NS(=O)(=O)c1ccc(N)cc1`, “inactive”.
For the compound `COCC(C)N(C(=O)CCl)c1c(C)csc1C` (stereo not given), the compound was called inactive.
